Reference: PubChem BioAssay (Tox21)
Results filed as inconclusive are left out. Activity calls are given as the source filed them. Unless noted, calls come from the whole dose curve.

Experiments:
[1] = Nuclear factor erythroid 2-related factor 2/antioxidant responsive element (Nrf2/ARE) small molecule agonists: luciferase reporter gene qHTS assay in human keratinocytes (AID 1919969); note: nearly all actives have a fitted effect of over 35% in size
[2] = molecular target: Gonadotropin-releasing hormone receptor (Homo sapiens) (UniProt P30968); assay: Human gonadotropin-releasing hormone receptor (GnRHR) small molecule agonists, calcium flux assay in GnRHR-HEK293 cells (AID 1920063); note: nearly all actives have a fitted effect of over 35% in size
Gonadotropin-releasing hormone receptor (Homo sapiens), sequence (P30968 whole entry, looked up): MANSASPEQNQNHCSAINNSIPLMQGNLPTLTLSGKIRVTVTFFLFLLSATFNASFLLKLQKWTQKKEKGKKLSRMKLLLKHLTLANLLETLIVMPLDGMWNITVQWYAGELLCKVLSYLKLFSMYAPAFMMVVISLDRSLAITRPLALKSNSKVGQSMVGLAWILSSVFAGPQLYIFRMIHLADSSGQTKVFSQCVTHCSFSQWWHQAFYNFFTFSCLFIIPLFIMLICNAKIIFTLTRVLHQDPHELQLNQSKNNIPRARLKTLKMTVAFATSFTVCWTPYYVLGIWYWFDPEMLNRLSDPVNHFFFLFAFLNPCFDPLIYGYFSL
In short: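 Stable human GnRHR HEK293 line. 18 h plating, then calcium dye for 1 h at 37 C. Agonist-mode compound addition from DMSO stocks; fluorescence monitored 3 min.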

[3] = molecular target: KiSS-1 receptor (Homo sapiens) (UniProt Q969F8); assay: Human kisspeptin (KISS1R) small molecule agonists, calcium flux assay in KISS1R-HEK293 cells (AID 1920064; active = well fitted activation curve with a large enough effect in the repeat runs)
KiSS-1 receptor (Homo sapiens), sequence (Q969F8 whole entry, looked up): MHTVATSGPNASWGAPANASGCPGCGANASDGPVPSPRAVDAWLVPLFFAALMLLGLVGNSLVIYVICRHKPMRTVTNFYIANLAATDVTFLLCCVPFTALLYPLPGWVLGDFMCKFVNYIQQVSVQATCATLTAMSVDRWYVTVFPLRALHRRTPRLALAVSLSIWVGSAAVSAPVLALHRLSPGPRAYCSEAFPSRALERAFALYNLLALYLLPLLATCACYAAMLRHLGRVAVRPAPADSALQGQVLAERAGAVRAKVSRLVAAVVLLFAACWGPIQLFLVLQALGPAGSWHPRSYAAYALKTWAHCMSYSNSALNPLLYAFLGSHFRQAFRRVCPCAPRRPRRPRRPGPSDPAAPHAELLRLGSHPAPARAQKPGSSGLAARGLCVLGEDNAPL
In short: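 After overnight (18 h) culture at 37 C/5% CO2, human KISS1R-HEK293 cells received calcium dye for 1 h, then test compound; emission at 540 nm (excitation 480 nm) was tracked for 3 min.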

[4] = G protein-coupled receptor (GPCR) small molecule agonists, calcium flux assay: HEK293 wild type cell line counter screen (AID 1920065)
In short: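 Following 18 h incubation at 37 C/5% CO2, plates got calcium dye for 1 h; compounds, ATP or DMSO were then pinned in and fluorescence followed kinetically (480/540 nm).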

[5] = p53 small molecule agonists, cell-based qHTS assay with human liver microsomes (AID 1963577);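 note: p53 response element beta-lactamase reporter cells with liver microsomes plus NADPH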
In short: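 Reporter activation was measured by LiveBLAzer fluorescence intensity in p53RE-bla cells, which had been exposed to compounds for 16 h at 37 C alongside 0.5 mg/mL human liver microsomes and 0.5 mg/mL NADPH (final concentrations).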

[6] = p53 small molecule agonists, cell-based qHTS assay with rat liver microsomes (AID 1963578)
In short: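 Compound in DMSO added to p53RE-bla cells 5 h post-plating; rat microsomes/NADPH 0.5 mg/mL final; 16 h, 37 C; LiveBLAzer 2 h RT.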

[7] = p53 small molecule agonists, cell-based qHTS assay with human liver microsomes: qHTS cell viability counter screen (AID 1963579); note: nearly all actives have a fitted effect of over 45% in size
In short: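 HLM-supplemented (0.5 mg/mL final) and NADPH-supplemented (0.5 mg/mL final) p53RE-bla cultures, 4,000 cells per well, were dosed with compounds in DMSO for 16 h at 37 C; luminescent ATP detection (CellTiter-Glo, 30 min, room temperature) quantified surviving cells.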

[8] = p53 small molecule agonists, cell-based qHTS assay with rat liver microsomes: qHTS cell viability counter screen (AID 1963580); note: nearly all actives have a fitted effect of over 45% in size
In short: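 Cytotoxicity counter screen: intracellular ATP measured by CellTiter-Glo luminescence in the same wells as the beta-lactamase reporter read, on HCT-116 p53RE-bla cells exposed 16 h at 37 C to compounds with rat liver microsomes and NADPH, each 0.5 mg/mL final.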

[9] = p53 small molecule agonists, cell-based qHTS assay: qHTS cell viability counter screen (AID 1963581); note: nearly all actives have a fitted effect of over 45% in size
In short: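 qHTS counter screen: 16 h compound exposure at 37 C of p53RE-bla HCT-116 cells (4,000 per well, seeded 5 h prior), cell viability by ATP luminescence.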

[10] = p53 small molecule agonists, cell-based qHTS assay (AID 1963582; active = well fitted activation curve with a large enough effect in the signal ratio in the repeat runs, not every such curve was filed as active; the % refers to the signal ratio)
In short: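 Measured: fluorescence from cleaved LiveBLAzer substrate. System: p53RE-bla cells, 16 h compound treatment at 37 C, 2 h substrate step at room temperature.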

[11] = molecular target: 5-hydroxytryptamine receptor 2A (Homo sapiens) (UniProt P28223); assay: 5-hydroxytryptamine receptor 2A (HTR2A) small molecule antagonists, cell-based qHTS assay (AID 1963586); note: nearly all actives have a fitted effect of over 45% in size
5-hydroxytryptamine receptor 2A (Homo sapiens), sequence (P28223 whole entry, looked up): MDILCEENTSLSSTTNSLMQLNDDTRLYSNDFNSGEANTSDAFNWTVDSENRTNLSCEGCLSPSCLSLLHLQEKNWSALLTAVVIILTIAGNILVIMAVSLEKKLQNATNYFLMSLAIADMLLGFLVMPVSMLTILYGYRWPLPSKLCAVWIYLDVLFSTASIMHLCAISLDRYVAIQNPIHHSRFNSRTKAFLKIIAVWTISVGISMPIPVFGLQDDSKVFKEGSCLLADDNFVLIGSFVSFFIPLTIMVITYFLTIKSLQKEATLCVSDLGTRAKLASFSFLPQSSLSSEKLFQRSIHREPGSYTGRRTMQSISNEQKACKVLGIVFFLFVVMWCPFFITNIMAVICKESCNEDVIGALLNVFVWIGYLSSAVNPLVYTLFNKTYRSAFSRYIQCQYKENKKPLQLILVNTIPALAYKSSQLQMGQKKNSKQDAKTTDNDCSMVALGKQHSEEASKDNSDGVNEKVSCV
In short: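 CHO cells stably expressing human HTR2A were plated for 18 h at 37 C, then loaded with calcium dye for 1 h. Compounds were preincubated 5 min at room temperature before DOI (4 nM solution) was added. Kinetic fluorescence was read for 3 min.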

[12] = molecular target: Muscarinic acetylcholine receptor M1 (Homo sapiens) (UniProt P11229); assay: Cholinergic receptor muscarinic 1 (CHRM1) small molecule antagonists, cell-based qHTS assay (AID 1963588); note: nearly all actives have a fitted effect of over 40% in size; note: potency is the fitted concentration of half-maximal effect
Muscarinic acetylcholine receptor M1 (Homo sapiens), sequence (P11229 whole entry, looked up): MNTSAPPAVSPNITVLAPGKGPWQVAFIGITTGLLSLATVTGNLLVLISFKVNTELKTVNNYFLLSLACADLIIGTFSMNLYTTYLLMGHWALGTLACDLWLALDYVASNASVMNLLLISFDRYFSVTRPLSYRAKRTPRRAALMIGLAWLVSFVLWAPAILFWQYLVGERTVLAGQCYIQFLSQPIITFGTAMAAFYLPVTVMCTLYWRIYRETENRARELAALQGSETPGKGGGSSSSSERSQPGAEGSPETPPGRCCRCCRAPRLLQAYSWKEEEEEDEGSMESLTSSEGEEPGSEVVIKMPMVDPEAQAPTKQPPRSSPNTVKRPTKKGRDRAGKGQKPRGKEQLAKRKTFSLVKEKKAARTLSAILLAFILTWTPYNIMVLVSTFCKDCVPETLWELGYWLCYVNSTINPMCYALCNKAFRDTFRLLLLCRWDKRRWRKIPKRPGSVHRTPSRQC
In short: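 Compounds were tested at 15 concentrations in three independent runs. Dye-loaded CHRM1-CHO cells were exposed 5 min at room temperature before stimulation by acetylcholine added at 50nM. Intracellular calcium was read kinetically on FDSS for 3 min.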

[13] = molecular target: Muscarinic acetylcholine receptor M1 (Homo sapiens) (UniProt P11229); assay: Cholinergic receptor muscarinic 1 (CHRM1) small molecule agonists, cell-based qHTS assay (AID 1963589); note: nearly all actives have a fitted effect of over 35% in size
In short: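 Kinetic fluorescence (1 s intervals) of calcium-sensitive dye in human M1 CHO cells after compound addition; cells pre-incubated 18 h at 37 C/5% CO2 and dye-loaded 1 h.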

[14] = cAMP Responsive Elements (CRE) small molecule agonists, cell-based qHTS assay (AID 1963590)
In short: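 Test agents in DMSO were incubated 3 h at 37 C/5% CO2 with CRE-bla HEK 293T cells seeded 18 h earlier; LiveBLAzer B/G FRET substrate was added and read after 2 h at room temperature.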

[15] = cAMP Responsive Elements (CRE) small molecule antagonists, cell-based qHTS assay (AID 1963591; active = well fitted inhibition curve with a large enough effect in the signal ratio in the repeat runs, not every such curve was filed as active; the % refers to the signal ratio)
In short: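 Reporter line CRE-bla HEK 293T in dialyzed-FBS DMEM; cells preincubated 18 h, treated 3 h with compound plus NKH477 (0.25 uM final); LiveBLAzer FRET, 2 h RT.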

[16] = molecular target: Beta-2 adrenergic receptor (Homo sapiens) (UniProt P07550); assay: Adrenergic beta2 receptor (ADRB2) small molecule antagonists, cell-based qHTS assay (AID 1963592); note: series mostly up to about 92 µM; nearly all actives have a fitted effect of over 50% in size
Beta-2 adrenergic receptor (Homo sapiens), sequence (P07550 whole entry, looked up): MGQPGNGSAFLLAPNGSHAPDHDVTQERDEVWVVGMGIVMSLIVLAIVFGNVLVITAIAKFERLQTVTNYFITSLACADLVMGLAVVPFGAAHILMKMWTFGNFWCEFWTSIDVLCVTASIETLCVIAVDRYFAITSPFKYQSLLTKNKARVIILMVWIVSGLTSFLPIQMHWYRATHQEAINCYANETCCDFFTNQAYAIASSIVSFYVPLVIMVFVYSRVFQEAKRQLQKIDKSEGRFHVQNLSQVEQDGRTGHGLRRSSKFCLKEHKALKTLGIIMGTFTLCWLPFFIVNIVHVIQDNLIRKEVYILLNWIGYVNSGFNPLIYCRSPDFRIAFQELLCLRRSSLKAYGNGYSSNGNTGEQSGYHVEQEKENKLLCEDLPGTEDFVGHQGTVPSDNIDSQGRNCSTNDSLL
In short: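 Assay format: CHO-ADRB2 cells, 18-20hr seeding at 37C/5% CO2, then compound plus 1nM isoproterenol agonist mix for 0.5hr RT. Homogeneous time-resolved fluorescence cAMP detection after 1hr, expressed as 665/615 nm ratio.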

[17] = molecular target: D(2) dopamine receptor (Homo sapiens) (UniProt P14416); assay: Dopamine D2 receptor (DRD2) small molecule agonists, cell-based qHTS assay (AID 1963594); note: nearly all actives have a fitted effect of over 35% in size
D(2) dopamine receptor (Homo sapiens), sequence (P14416 whole entry, looked up): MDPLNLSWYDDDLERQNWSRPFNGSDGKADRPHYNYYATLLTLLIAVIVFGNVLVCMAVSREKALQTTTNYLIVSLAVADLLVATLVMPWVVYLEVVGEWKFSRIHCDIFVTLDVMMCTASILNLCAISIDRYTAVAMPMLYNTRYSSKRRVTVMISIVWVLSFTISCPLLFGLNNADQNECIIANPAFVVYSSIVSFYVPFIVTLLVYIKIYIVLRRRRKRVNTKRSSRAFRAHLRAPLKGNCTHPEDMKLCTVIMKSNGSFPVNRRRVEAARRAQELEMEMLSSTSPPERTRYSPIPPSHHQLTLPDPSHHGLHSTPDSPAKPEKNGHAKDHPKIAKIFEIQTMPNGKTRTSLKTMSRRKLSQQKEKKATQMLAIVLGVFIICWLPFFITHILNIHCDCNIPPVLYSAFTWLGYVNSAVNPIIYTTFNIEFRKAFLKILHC
In short: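 HEK293 cells stably expressing human DRD2, pre-treated with PDE inhibitor Ro20-1724 (0.1 mM final) and compound 10 min at room temperature, then stimulated with NKH477 (200nM […]) for 30 min. cAMP read by HTRF (665/620 nm).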

[18] = molecular target: 5-hydroxytryptamine receptor 2A (Homo sapiens) (UniProt P28223); assay: 5-hydroxytryptamine receptor 2A (HTR2A) small molecule agonists, cell-based qHTS assay (AID 1963587); note: nearly all actives have a fitted effect of over 30% in size
In short: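 CHO cells stably expressing human HTR2A, plated 18 h, loaded with calcium dye 1 h at 37 C. Agonist mode: compounds added and intracellular calcium fluorescence recorded kinetically for 2 min at 1 sec intervals.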

[19] = molecular target: D(2) dopamine receptor (Homo sapiens) (UniProt P14416); assay: Dopamine D2 receptor (DRD2) small molecule antagonists, cell-based qHTS assay (AID 1963595; active = well fitted inhibition curve with a large enough effect in the signal ratio in the repeat runs, with a control signal flat; the % refers to the signal ratio; note: potency is the fitted concentration of half-maximal effect)
In short: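 Human DRD2 antagonist qHTS measuring cAMP by HTRF. The cells are exposed to compound for 10 min, then to NKH477 (200 nM) and quinpirole (12 nM) for 30 min at RT, with Ro20-1724 (0.1 mM) present throughout.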

[20] = molecular target: Beta-2 adrenergic receptor (Homo sapiens) (UniProt P07550); assay: Adrenergic beta2 receptor (ADRB2) small molecule agonists, cell-based qHTS assay (AID 1963593);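 note: CHO cells stably overexpressing human ADRB2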
In short: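 CHO cells stably over-expressing ADRB2 were plated overnight at 37C, then dosed with compounds plus a stimulation mix containing 100uM IBMX and 25uM Ro-20-1724 for 0.5hr at room temperature. cAMP was measured by HTRF competition, 1hr.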
% is set by controls: 0 for no effect and ±100 for the full control effect.

Nc1cccc(S(=O)(=O)O)c1
inactive: Potency [1] | Potency [2] | outcome [3] | outcome [4] | Potency [5] | Potency [6] | Potency [7] | Potency [8] | Potency [9] | Potency [10] | Potency [11] | Potency [12] | Potency [13] | Potency [14] | Potency [15] | Potency [16] | Potency [17]

CC(=O)OC(C)(C)C
inactive: Potency [1] | Potency [2] | outcome [3] | outcome [4] | Potency [5] | Potency [6] | Potency [7] | Potency [8] | Potency [9] | Potency [10] | Potency [18] | Potency [13] | Potency [14] | Potency [15] | Potency [16] | Potency [17] | Potency [19]

CC(C)(c1ccc(Oc2ccc3c(c2)C(=O)OC3=O)cc1)c1ccc(Oc2ccc3c(c2)C(=O)OC3=O)cc1
inactive: Potency [1] | Potency [2] | outcome [3] | outcome [4] | Potency [5] | Potency [6] | Potency [7] | Potency [8] | Potency [9] | Potency [10] | Potency [11] | Potency [18] | Potency [15] | Potency [16] | Potency [20] | Potency [17] | Potency [19]
active: Potency [12] 37.3 µM

Cc1nc2n(c(=O)c1CCN1CCC(c3noc4cc(F)ccc34)CC1)CCC[C@H]2O
active: Potency [12] 4.48 µM | Potency [19] 0.0326 µM
inactive: activity, positive = activation [1] 1.67% [at 19 µM] | activity change [2] -1.01% [at 11.8 µM, stronger effect = higher value] | activation [3] 2.67% [at 15.8 µM] | activation [4] -0.871% [at 11.8 µM] | activation [5] -1.61% [at 13.5 µM] | activation [6] -1.62% [at 13.6 µM] | activity change, negative = cytotoxicity [7] -2.44% [at 13.5 µM] | activity change, negative = cytotoxicity [8] 3.38% [at 13.5 µM] | activity change, negative = cytotoxicity [9] -16.9% [at 13.5 µM] | activation [10] -2.71% [at 13.5 µM] | activation [13] -0.822% [at 15.8 µM] | activation [14] -1.39% [at 19 µM] | activity change, negative = inhibition [15] 6.49% [at 18.9 µM] | activity change, negative = inhibition [16] -0.824% [at 19 µM] | Potency [20] | activation [17] -27% [at 19 µM]

CC(=O)CC(c1ccc([N+](=O)[O-])cc1)c1c(O)c2ccccc2oc1=O (stereo unspecified)
inactive: Potency [1] | Potency [2] | outcome [3] | outcome [4] | Potency [5] | Potency [6] | Potency [7] | Potency [8] | Potency [9] | Potency [10] | Potency [11] | Potency [18] | Potency [12] | Potency [13] | Potency [14] | Potency [15] | Potency [20] | Potency [17] | Potency [19]

CCc1nccnc1CC
inactive: activity, positive = activation [1] 0.453% [at 19 µM] | activity change [2] -0.658% [at 11.8 µM, stronger effect = higher value] | activation [3] 1.62% [at 15.8 µM] | activation [4] -0.595% [at 11.8 µM] | activation [5] 3.14% [at 13.5 µM] | activation [6] 1.15% [at 13.6 µM] | activity change, negative = cytotoxicity [7] -2.07% [at 13.5 µM] | activity change, negative = cytotoxicity [8] -5.78% [at 13.5 µM] | activity change, negative = cytotoxicity [9] 1.59% [at 13.5 µM] | activation [10] 3.48% [at 13.5 µM] | activity, negative = inhibition [11] -8.77% [at 12.7 µM] | activation [18] 3.43% [at 15.9 µM] | activation [14] 0.766% [at 19 µM] | activity change, negative = inhibition [15] -3.19% [at 18.9 µM] | activity change, negative = inhibition [16] -4.86% [at 19 µM] | Potency [20] | activation [17] -2.33% [at 19 µM] | activity change, negative = inhibition [19] -10.9% [at 18.9 µM]

CCOC(=O)Oc1ccc(CCNC(=O)[C@H](CCSC)NC(C)=O)cc1OC(=O)OCC
inactive: Potency [1] | Potency [2] | outcome [3] | outcome [4] | Potency [5] | Potency [6] | Potency [7] | Potency [8] | Potency [9] | Potency [10] | Potency [11] | Potency [18] | Potency [12] | Potency [13] | Potency [14] | Potency [15] | Potency [16] | Potency [19]

CCCCCCn1c(=O)c2c(ncn2C)n(C)c1=O
inactive: Potency [1] | Potency [2] | outcome [3] | outcome [4] | Potency [5] | Potency [6] | Potency [7] | Potency [8] | Potency [9] | Potency [10] | Potency [11] | Potency [18] | Potency [12] | Potency [14] | Potency [15] | Potency [16] | Potency [17] | Potency [19]

CC(=O)CC(C)C
inactive: Potency [1] | Potency [2] | outcome [3] | outcome [4] | Potency [5] | Potency [6] | Potency [7] | Potency [8] | Potency [9] | Potency [10] | Potency [18] | Potency [12] | Potency [13] | Potency [14] | Potency [15] | Potency [16] | Potency [20] | Potency [17] | Potency [19]

CC(C)(C)C(=O)OCOC(=O)[C@@H]1N2C(=O)[C@@H](NC(=O)[C@H](N)c3ccccc3)[C@H]2SC1(C)C
inactive: Potency [1] | Potency [2] | outcome [3] | outcome [4] | Potency [5] | Potency [6] | Potency [7] | Potency [8] | Potency [9] | Potency [10] | Potency [11] | Potency [18] | Potency [12] | Potency [13] | Potency [16] | Potency [17] | Potency [19]

Cc1c(N)cccc1Cl
inactive: Potency [1] | Potency [2] | outcome [3] | outcome [4] | Potency [5] | Potency [6] | Potency [7] | Potency [8] | Potency [9] | Potency [10] | Potency [11] | Potency [18] | Potency [13] | Potency [14] | Potency [15] | Potency [16] | Potency [17] | Potency [19]

Cc1c(C)c2c(c(C)c1O)CC[C@@](C)(CCC[C@H](C)CCC[C@H](C)CCCC(C)C)O2
inactive: Potency [1] | Potency [2] | outcome [3] | outcome [4] | Potency [5] | Potency [6] | Potency [7] | Potency [8] | Potency [9] | Potency [10] | Potency [14] | Potency [15] | Potency [16] | Potency [20] | Potency [17] | Potency [19]

CCC=CC#N
inactive: Potency [1] | Potency [2] | outcome [3] | outcome [4] | Potency [5] | Potency [6] | Potency [7] | Potency [8] | Potency [9] | Potency [10] | Potency [11] | Potency [18] | Potency [12] | Potency [13] | Potency [14] | Potency [16] | Potency [17] | Potency [19]
